Read-out in experiment [1]: Interleukin-8 (IL8), CXCL8 (gene 3576)
The experiment can be described thus: BSK_MyoF_IL8: BioMAP Diversity Plus: MyoF Assay for Interleukin-8 (IL8) Biomarker Activity (AID 2284261). The conditions noted are these: primary human lung fibroblasts. Put shortly: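 IL-8 quantified by ELISA after 24 h compound exposure of primary human lung fibroblasts. SRB staining of parallel cultures flagged cytotoxicity; DMSO served as baseline.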

Read-out in a further experiment: Decorin, DCN (gene 1634)
Put plainly: BSK_MyoF_Decorin: BioMAP Diversity Plus: MyoF Assay for Decorin Biomarker Activity (AID 2284265). The conditions noted are these: primary human lung fibroblasts. In short, it runs like this: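 Decorin protein was quantified by ELISA 24 h after chemical addition to primary human lung fibroblasts and analysed as increase over DMSO. Cytotoxicity was tracked in parallel cultures by SRB total-protein staining read at 560 nm.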

Experiment [2] is described as follows: BSK_MyoF_SRB: Viability Assessment in the BioMAP Diversity Plus: MyoF Assay (AID 2284267).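 Also: total protein by SRB absorbance in parallel cultures as cytotoxicity measure.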 The conditions noted are these: primary human lung fibroblasts. Put shortly:
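Confluent human lung fibroblasts were exposed to test chemicals for 24 h. Parallel wells were then fixed in 10% TCA, stained with 0.1% sulforhodamine B and measured at 560 nm. DMSO served as baseline for curve fitting.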

Read-out in experiment [3]: Matrix Metallopeptidase 1 (MMP1), MMP1 (gene 4312)
Put plainly: BSK_MyoF_MMP1: BioMAP Diversity Plus: MyoF Assay for Matrix Metallopeptidase 1 (MMP1) Biomarker Activity (AID 2284268). Particulars: primary human lung fibroblasts. In short, it runs like this: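 Human lung fibroblasts (MyoF system) exposed to chemical for 24 h in 96-well format; MMP1 biomarker quantified by ELISA, with activity fitted in the positive direction relative to DMSO baseline.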

Read-out in experiment [4]: Monocyte Chemoattractant Protein-1 (MCP1), CCL2 (gene 6347)
The experiment can be described thus: BSK_BF4T_MCP1: BioMAP Diversity Plus: BF4T Assay for Monocyte Chemoattractant Protein-1 (MCP1) Biomarker Activity (AID 2284259). Particulars: primary human bronchial epithelial cells with fibroblasts. As for the experimental part: BSK_BF4T is a cell-based, multiplexed-readout assay that uses bronchial epithelial cells and dermal fibroblasts, a human vascular primary cell, with measurements taken at 24 hours after chemical dosing in a microplate: 96-well plate.BSK_BF4T_MCP1 is an assay component measured in the BSK_BF4T assay. It measures MCP-1 antibody related to regulation of gene expression using ELISA technology.Data from the assay component BSK_BF4T_MCP1 was analyzed at the endpoint, BSK_BF4T_MCP1, in the positive analysis fitting direction relative to DMSO as the negative control and baseline of activity. Using a type of binding reporter, gain or loss-of-signal activity can be used to understand protein changes. […]
The levels of cell surface (or secreted, indicated by the prefix "s") biomarker endpoints were measured by ELISA. Overt cytotoxicity to cells in confluent adherent cultures (all systems other than the BT system) was assessed by measuring total protein levels using sulforhodamine B (SRB) staining in parallel cultures at the time of biomarker measurements, indicated as SRB endpoints. For proliferation assays for adherent cell types, individual cell types are cultured at sub-confluence and relative cell numbers quantified by SRB staining at time points optimized for each system (48 h: 3C and CASM3C systems; 72 h: BT and HDF3CGF systems; 96 h: SAg system). […] Plates were read after 6 h.

Read-out in experiment [5]: Intercellular Adhesion Molecule 1 (ICAM1), ICAM1 (gene 3383)
Put plainly: BSK_BF4T_ICAM1: BioMAP Diversity Plus: BF4T Assay for Intercellular Adhesion Molecule 1 (ICAM1) Biomarker Activity (AID 2284260). Particulars: primary human bronchial epithelial cells with fibroblasts. In short, it runs like this: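 ICAM-1 levels measured by ELISA after 24 h chemical treatment of bronchial epithelial cell/dermal fibroblast co-cultures, read against DMSO baseline. Overt cytotoxicity checked in parallel cultures by sulforhodamine B staining.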

Read-out in another experiment: CD90, THY1 (gene 7070)
Put plainly: BSK_BF4T_CD90: BioMAP Diversity Plus: BF4T Assay for CD90 Biomarker Activity (AID 2284262). The conditions noted are these: primary human bronchial epithelial cells with fibroblasts. Put shortly: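 CD90 levels by ELISA after 24 h treatment of human bronchial epithelial cell/dermal fibroblast cultures, analysed versus DMSO. Overt cytotoxicity checked in parallel cultures by sulforhodamine B staining.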

Read-out in experiment [6]: Interleukin-8 (IL8), CXCL8 (gene 3576)
Put plainly: BSK_BF4T_IL8: BioMAP Diversity Plus: BF4T Assay for Interleukin-8 (IL8) Biomarker Activity (AID 2284263). Particulars: primary human bronchial epithelial cells with fibroblasts. Put shortly:
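Human bronchial epithelial cells with dermal fibroblasts co-culture; IL-8 measured by ELISA 24 hours after dosing, fitted vs DMSO. Cytotoxicity tracked in parallel cultures by SRB total-protein staining.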

Read-out in experiment [7]: Interleukin-1 alpha (IL1a), IL1A (gene 3552)
Put plainly: BSK_BF4T_IL1a: BioMAP Diversity Plus: BF4T Assay for Interleukin-1 alpha (IL1a) Biomarker Activity (AID 2284264). Particulars: primary human bronchial epithelial cells with fibroblasts. Put shortly:
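ELISA read-out of IL-1α from bronchial epithelial cell/dermal fibroblast co-cultures 24 h after compound addition. Increases scored against DMSO negative control. Cytotoxicity monitored by sulforhodamine B staining of parallel cultures.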

Read-out in the next experiment: KRT18 (gene 3875)
Put plainly: BSK_BF4T_Keratin818: BioMAP Diversity Plus: BF4T Assay for Keratin 818 Biomarker Activity (AID 2284266). The conditions noted are these: primary human bronchial epithelial cells with fibroblasts. Put shortly: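 Keratin 8/18 levels quantified by ELISA after 24 h chemical treatment of bronchial epithelial cell/dermal fibroblast co-cultures, fitted in positive direction relative to DMSO. Parallel SRB staining tracks overt cytotoxicity.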

Several values for one entry are separate records, joined by “and”; a condition that tells them apart may be missing. Equal entries are not always repeated. The source holds several records for some structures; these can differ, active in one and inactive in another. Activity calls are given as the source filed them. The calls were made as follows: active = hit-call score of the fitted dose curve at least 0.9, where 1 is the maximum; inactive = score below 0.9.

`CC(c1cc(C(C)(C)C)cc(C(C)(C)C)c1O)c1cc(C(C)(C)C)cc(C(C)(C)C)c1O`: the outcome in experiment [1] is “inactive”; with Decorin, DCN (gene 1634), “inactive”; in experiment [2] it was “inactive”; in [3], “inactive”.
With `Nc1cccc(N)n1`, the outcome in experiment [1] was “inactive”; with Decorin, DCN (gene 1634), “inactive”; in experiment [2], “inactive”; in experiment [3] it was “inactive”.
For `CC/C=C\C/C=C\C/C=C\CCCCCCCC(=O)OC`, the AC50 – broadly, the concentration at which the activity in the assay is half-maximal – is 20 µM (active) in [1], 10.4 µM (active) in [2] and 36.5 µM (active) in experiment [3]. For the same compound, in the experiment with Decorin, DCN (gene 1634), the outcome was inactive.
With `C[N+](C)(C)CCCNS(=O)(=O)C(F)(F)C(F)(F)C(F)(F)C(F)(F)C(F)(F)C(F)(F)C(F)(F)C(F)(F)F`, the outcome in experiment [4] is “inactive”; in experiment [5], “inactive”; in experiment [1], “inactive”; with CD90, THY1 (gene 7070) it was “inactive”; in [6], “inactive”; in experiment [7], “inactive”. Also, the AC50 was 30 µM (active) in [7]; 9.66 µM (active) and 11.2 µM (active) in the experiment with Decorin, DCN (gene 1634); 26.5 µM (active) and 5.95 µM (active) in the experiment with KRT18 (gene 3875); 37.6 µM (active) and 38.7 µM (active) in [2]; 49.2 µM (active) and 41 µM (active) in [3].
`CCc1cccc(C)c1N(C(=O)CS(=O)(=O)O)C(C)COC` (stereo unspecified): the outcome in [1] is “inactive”; with Decorin, DCN (gene 1634) it was “inactive”; in experiment [2] it was “inactive”; in experiment [3] it was “inactive”.
Turning to `CC(C)c1cccc(C(C)C)c1N`, the outcome in experiment [1] is “inactive”; in the experiment with Decorin, DCN (gene 1634), “inactive”; in [2], “inactive”; in [3], “inactive”.
Take `C=C(C)C(=O)OCCCCCCCCCCCC`: the outcome in [1] is “inactive”; with Decorin, DCN (gene 1634), “inactive”; in experiment [2] it was “inactive”; in experiment [3], “inactive”.
For `O=C(Cl)c1c(Cl)c(Cl)c(C(=O)Cl)c(Cl)c1Cl`, the outcome in experiment [1] is “inactive”; with Decorin, DCN (gene 1634), “inactive”; in experiment [2], “inactive”; in experiment [3], “inactive”.
As for `CCCCC1C(=O)N(c2ccccc2)N(c2ccccc2)C1=O`, the outcome in experiment [1] was “inactive”; with Decorin, DCN (gene 1634), “inactive”; in experiment [2] it was “inactive”; in experiment [3], “inactive”.
For the compound `CC/C=C\CCOC(=O)c1ccccc1O`, the outcome in experiment [1] and in experiment [3] was inactive. Also, the AC50 was 20 µM (active) with Decorin, DCN (gene 1634) and 37 µM (active) in experiment [2].
On to `O=C1CCCCCCCCCCC1`, for which the outcome was “inactive” in experiment [1]; “inactive” with Decorin, DCN (gene 1634); “inactive” in [2]; “inactive” in experiment [3].
As to `C=CC(=O)NCOCCCC`, the outcome in experiment [1] was “inactive”; with Decorin, DCN (gene 1634), “inactive”; in [2] it was “inactive”; in experiment [3] it was “inactive”.
For the compound `Fc1ccc(Br)cc1`, the outcome in experiment [1] was “inactive”; with Decorin, DCN (gene 1634), “inactive”; in experiment [2], “inactive”; in experiment [3], “inactive”.
Regarding `C=CC(=O)OCC(C)OCC(C)OCC(C)OC(=O)C=C` (stereo unspecified), the outcome in experiment [1] was inactive. Also, the half-maximal activity concentration (AC50) with Decorin, DCN (gene 1634) was 20 µM (active); in [2] it was 33.2 µM (active); in experiment [3], 35.1 µM (active).
As for `CC=C(C)C=CC=C(C)C`, the outcome in experiment [1] was “inactive”; with Decorin, DCN (gene 1634), “inactive”; in experiment [2], “inactive”; in [3] it was “inactive”.
With `C=CC(=O)OCCCCCCCC(C)C`, the outcome in experiment [1] was “inactive”; with Decorin, DCN (gene 1634) it was “inactive”; in experiment [2], “inactive”; in experiment [3] it was “inactive”.
Turning to `COc1ccc(C(=O)/C(Br)=C\C(=O)O)cc1`, the AC50 in experiment [1] was 3.97 µM (active); in experiment [3], 16.1 µM (active) and 20 µM (active). The outcome was “inactive” in experiment [1]; “inactive” with Decorin, DCN (gene 1634); “inactive” in experiment [2].
As for `Oc1ccc(/C=C/c2cc(O)cc(O)c2)cc1`, the outcome in [1] is “inactive”; in the experiment with Decorin, DCN (gene 1634) it was “inactive”; in experiment [2] it was “inactive”; in experiment [3] it was “inactive”.
With `CCC1(C)C(=O)N(Cl)C(=O)N1Cl` (stereo unspecified), the outcome in [1] was “inactive”; in the experiment with Decorin, DCN (gene 1634), “inactive”; in [2], “inactive”; in experiment [3], “inactive”.
Consider `CC=C(C)C(C)=O`, for which the outcome in experiment [1] was “inactive”; in the experiment with Decorin, DCN (gene 1634), “inactive”; in experiment [2] it was “inactive”; in [3], “inactive”.
With `CCCCCCCCCCCC(C)=O`, the outcome in [1] was “inactive”; with Decorin, DCN (gene 1634), “inactive”; in experiment [2], “inactive”; in experiment [3], “inactive”.
Take `CCCCCCCO`: the outcome in [1] was “inactive”; with Decorin, DCN (gene 1634) it was “inactive”; in experiment [2], “inactive”; in experiment [3] it was “inactive”.
`O=C(O)C(F)(F)C(F)(F)C(F)(F)C(F)(F)C(=O)O`: the outcome in experiment [4] was “inactive”; in experiment [5], “inactive”; in experiment [1] it was “inactive”; in the experiment with CD90, THY1 (gene 7070), “inactive”; in experiment [6], “inactive”; in [7], “inactive”. Moreover, the outcome with Decorin, DCN (gene 1634) was “inactive”; in the experiment with KRT18 (gene 3875) it was “inactive”; in experiment [2], “inactive”; in [3], “inactive”.

The values above are taken from PubChem BioAssay (EPA / NIEHS).
